Results filed as inconclusive are left out. A number with no mark means an inactive call. Active and inactive are the calls of the source. Calls follow the shape of the dose curve; as a rule, active = well fitted curve in the direction sought with a large enough effect; inconclusive = small, poorly fitted or top-dose-only effect, or another doubt; inactive = no such curve, though single readings can be large or run the other way.
Each compound was assayed against Metallo-beta-lactamase type 2 (Klebsiella pneumoniae) (UniProt C7C422) (assay: qHTS to identify inhibitors of the New Delhi Metallo-beta-lactamase (NDM): assay validation screen against the NCATS LOPAC Collection (AID 1794843;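 also: nitrocefin turnover by NDM-1 measured as 485 nm absorbance at plateau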)). Settings: NDM-1 enzyme, nitrocefin hydrolysis, absorbance 485 nm; series mostly up to 38.4 µM; activity change, negative = inhibition: at the top concentration.
Sequence of Metallo-beta-lactamase type 2 (Klebsiella pneumoniae) (C7C422 whole entry, looked up): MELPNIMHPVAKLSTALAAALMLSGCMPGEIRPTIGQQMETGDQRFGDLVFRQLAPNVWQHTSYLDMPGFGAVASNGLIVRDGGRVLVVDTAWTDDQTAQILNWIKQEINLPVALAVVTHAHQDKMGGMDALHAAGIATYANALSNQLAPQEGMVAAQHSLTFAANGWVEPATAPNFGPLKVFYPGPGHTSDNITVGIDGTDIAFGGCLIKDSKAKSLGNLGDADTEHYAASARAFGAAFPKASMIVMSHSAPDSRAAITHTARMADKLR
Excerpt: Assay Submitter (PI): James Inglese Ph.D., Patricia Dranchak Ph.D., Mahesh Aitha Ph.D.
Assay Development and Screening Technology Laboratory (ADST)
National Center for Advancing Translational Sciences (NCATS), Rockville, MD
National Institute of Health (NIH), Bethesda, Maryland
The metallo-beta-lactamases (MBL) are a main antibiotic resistance mechanism evolved by bacteria. There is an urgent clinical need for MBL inhibitors to mitigate this growing threat. To support a machine-based learning study, qHTS has been used to experimentally test inhibitors identified by prediction tools.
PROTOCOL TABLE (as described by Inglese et al., 2007)
SEQUENCE No. (e.g., 1, 2, 3, etc.); […] (e.g., enzyme, Incubation, Reagent, etc.); VALUE; DESCRIPTION
1; NDM-1; 4 uL of 3 nM enzyme in 50 mM HEPES (pH 7.0), 1 uM Zn2SO4, 0.01% Tween20; Use BioRaptr to dispense into Aurora black, clear bottom low base 1536-well plates
2; Compounds; 23 nL; Use Pin Tool (Wako) to transfer DMSO control and library compounds in DMSO
4; Reagent; 2 uL of 50 uM nitrocefin
6; Detector; Absorbance at 485 nm (bandwidth = 5 nm, 25 flashes/well) on Tecan Infinity
NOTES (numbers refer to sequence above)
1; Column 1 of each plate received assay buffer without enzyme and columns 2-48 received enzyme for a final assay concentration of 2 nM.
2; Control plate contained DMSO in columns 1, 2, 3, and 4.
3; Compound interaction with enzyme.
5; Substrate interaction with enzyme, plateau phase of kinetics.
6; Default reader settings were applied for absorbance read at 485 nm, bandwidth = 5 nm, 25 flashes/well.
Inglese J, Shamu CE, Guy RK. 2007. Reporting data from high-throughput screening of small-molecule libraries. Nat Chem Biol. doi:10.1038/nchembio0807-438
Yasgar A, Shinn P, Jadhav A, Auld D, Michael S, Zheng W, Austin CP, Inglese J, Simeonov A. 2008. Compound Management for Quantitative High-Throughput Screening. J Lab Autom 13:79 - 89. doi:10.1016/j.jala.2007.12.004
% is scaled to controls: 0 for no effect and ±100 for the full control effect.

Row | SMILES | activity change, negative = inhibition | Potency
1 | NC[C@H]1O[C@@H](n2cnc3c(N)ncnc32)[C@H](O)[C@@H]1O | 2.86% | –
2 | Oc1cc(O)cc(/C=C/c2ccc(O)c(O)c2)c1 | -2.99% | –
3 | Oc1cc2c(cc1O)CN(C(=S)NCCc1ccc(Cl)cc1)CCC2 | -2.33% | –
4 | Oc1ccc(C2CNCc3sccc32)cc1O (stereo not given) | -7.59% | –
5 | NCCCS(=O)(=O)O | -0.968% | –
6 | CNC(=O)[C@H]1O[C@@H](n2cnc3c(NCc4ccc(N)cc4)ncnc32)[C@H](O)[C@@H]1O | 3.76% | –
7 | COc1cc(SC)ccc1C(=O)N1CCC(Cc2ccccc2)CC1 | 0.498% | –
8 | O=C1NCc2c1c1c3ccccc3[nH]c1c1[nH]c3ccccc3c21 | 41.6% | –
9 | O=C1NC(O)=NC1(c1ccccc1)c1ccccc1 | 1.38% | –
10 | COc1cc(OC)c(/C=C2/C(=O)Nc3ccccc32)c(OC)c1 | 4.47% | –
11 | NS(=O)(=O)c1ccc(-n2nc(C(F)(F)F)cc2-c2ccc(Cl)cc2)cc1 | -7.67% | –
12 | COc1ccc(/C=C2\COc3ccc(C)cc3C2=O)cc1O | 2.62% | –
13 | CN[C@H](CC(C)C)C(=O)N[C@H]1C(=O)N[C@@H](CC(N)=O)C(=O)N[C@H]2C(=O)N[C@H]3C(=O)N[C@H](C(=O)N[C@H](C(=O)O)c4cc(O)cc(O)c4-c4cc3ccc4O)[C@H](O)c3ccc(c(Cl)c3)Oc3cc2cc(c3O[C@@H]2O[C@H](CO)[C@@H](O)[C@H](O)[C@H]2O[C@H]2C[C@](C)(N)[C@H](O)[C@H](C)O2)Oc2ccc(cc2Cl)[C@H]1O | 1.1% | –
14 | N#C/C(=C\c1ccc(-c2cc(Cl)ccc2Cl)o1)C(=O)Nc1cccc2ncccc12 | 1.08% | –
15 | Nc1ccn([C@H]2O[C@H](CO)[C@@H](O)C2(F)F)c(=O)n1 | -6.2% | –
16 | NC(N)=NC(=O)c1nc(Cl)c(N2CCCCCC2)nc1N | 1.34% | –
17 | Nc1nc(OCC2CCCCC2)c2[nH]cnc2n1 | -14% | –
18 | O=C(CCCCCN1CCN(c2ccccc2-c2ccccc2)CC1)NC1CCCc2ccccc21 (stereo not given) | 2.69% | –
19 | COC(=O)C1=C(C)NC(C)=C(C(=O)OC)C1c1cccc(NC(=O)NCCCN2CCC(c3cccc(OC)c3)CC2)c1 | -0.878% | –
20 | CN(C)c1ccc(/C=C2\C(=O)Nc3ccccc32)cc1 | 108% | –

Row | SMILES | activity change, negative = inhibition | Potency
21 | COc1ccc2c(c1)CCC1C2CC[C@@]2(C)C1CC[C@@H]2NCCCCCCN1C(=O)CCC1=O (stereo not given in full) | -6.01% | –
22 | Nc1nc(Nc2ccccc2)nc2c1ncn2[C@@H]1O[C@H](CO)[C@@H](O)[C@H]1O | -4.88% | –
23 | O=C(O)CCCC[C@@H]1CCSS1 | -4.38% | –
24 | NCCSSCCN | -5.54% | –
25 | S=c1[nH]c(-c2ccccc2)cn1-c1ccccc1 | -10.2% | –
26 | O=C(c1ccc(Cl)cc1)N1CCN(c2ccc([N+](=O)[O-])c3ncccc23)CC1 | -0.204% | –
27 | COC(=O)c1c(C)[nH]c(C)c1C(=O)c1ccccc1Cc1ccccc1 | -3.03% | –
28 | Nc1nc(Cl)nc2c1ncn2[C@@H]1O[C@H](CO)[C@@H](O)[C@H]1O | -7.12% | –
29 | O=C(CCc1ccncc1)NNC(=O)N1Cc2ccccc2Oc2ccc(Cl)cc21 | 1.02% | –
30 | C[N+]1(C)C2CC(OC(=O)[C@H](CO)c3ccccc3)CC1C1OC12 (stereo not given in full) | – | inactive
31 | Oc1ccccc1O | -1.01% | –
32 | Cn1c(=O)c(-c2c(Cl)cccc2Cl)cc2cnc(Nc3ccc(N4CCOCC4)cc3)nc21 | -8.4% | –
33 | COc1ccc(/C=C/c2nc(NCCCN(C)C)c3ccccc3n2)cc1 | 0.792% | –
34 | O=C(NOCC1CC1)c1cc(Br)c(F)c(F)c1Nc1ccc(I)cc1Cl | -5.91% | –
35 | O=C(O)CNC(=O)C(CS)Cc1ccccc1 (stereo not given) | -2.51% | –
36 | OC[C@H]1O[C@@H](n2cnc3c(NC4CCCCC4)ncnc32)[C@H](O)[C@@H]1O | 10.7% | –
37 | C[N+](C)(C)CCOP(=O)(O)OP(=O)([O-])OC[C@H]1O[C@@H](n2ccc(N)nc2=O)[C@H](O)[C@@H]1O | -0.471% | –
38 | CCOC(=O)C1=C(C)NC(C)=C(C(=O)OCC)C1c1c(F)c(F)c(F)c(F)c1F | -0.297% | –
39 | CN1CCc2cc(NC(=O)Nc3cccnc3)ccc21 | -18.2% | –
40 | C=CC(N)CCC(=O)O (stereo not given) | 0.364% | –

Reference: PubChem BioAssay (NCATS)
